Consider 35 molecules from ChEMBL document CHEMBL1157539, “Thousands of chemical starting points for antimalarial lead identification” (Nature, 2010).

The structures appear in SMILES notation.

One test has as its system Plasmodium falciparum. Nature of the test: GSK_TCMDC: Inhibition of Plasmodium falciparum Dd2 in whole red blood cells, using parasite LDH activity as an index of growth. Test compounds present at 2uM. Format: functional.
As usually defined, the Inhibition is how much of the control response was suppressed. For the molecule `Cc1cc(C(F)(F)F)n2nc(C3CCN(Cc4cc(C)c(O)c(C)c4)C3)cc2n1.O=C(O)CC(O)(CC(=O)O)C(=O)O` (stereo not given), the Inhibition stood at 99%.
The molecule `CCC(=O)c1c(C)n(-c2ncnc3c2nc(C)n3-c2ccc(C)cc2C)c2ccccc12` came in with an Inhibition of 78%.
Same read-out and setting: with `CC(C)(C)c1ccc(S(=O)(=O)Nc2cc(Cl)ccc2Cn2ccc(N3CCNCC3)nc2=O)cc1.O=C(O)C(F)(F)F` the figure was 74%; with `CCc1c(C)nc2nc(Cc3cccc(F)c3)nn2c1N1CCN(c2ccccn2)CC1`, 98%; with `Cl.N#Cc1ccc2c(c1)CCN(CCC1CCC(Nc3ncnc4ccccc34)CC1)C2` (stereo not given), 96%.
On the same count and under the same terms, with `COc1ccc(CNC2Cc3ccccc3C2)cc1-c1ccc(S(=O)(=O)NCCN2CCCC2)c(F)c1.O=C(O)C(F)(F)F` the figure was 69%.
For the molecule `COc1ccc(C=NN=c2cc(C)[nH]c3ccc(C)cc23)c2ccccc12.Cl`, the Inhibition is reported as 55%.
On the same count and under the same terms, with `Cc1cccc2nc(-c3ccc(-c4ccc(NC(=O)Nc5cccc(C#N)c5)cc4)cc3)[nH]c12` the figure was 100%; with `COc1ccc2nccc([C@@H](O)CN3CCC(NC(=O)c4cc5c(Cl)cc(Cl)cc5[nH]4)CC3)c2c1`, 98%.

A further test has as its system HepG2. The experiment in a line: GSK_TCMDC: Percent inhibition of human HepG2 cell line. Test compounds present at 10uM. Format: functional.
Regarding `CCCc1cc(NC2CCN(C)CC2)nc(Nc2ccc(F)cc2)n1`, the Inhibition is given as 20%.
For the molecule `CNc1ccc(CNCc2ccc(-c3ccc(-c4nc5cccc(C)c5[nH]4)cc3)cc2)cc1.O=C(O)C(F)(F)F`, the Inhibition was determined as 35%.
Still for that read-out and setting: in the case of `CC(C#N)Cc1ccc(-c2cnc(N)c3cc(-c4ccnc(N)n4)ccc23)cc1` (stereo not given) it was 56%; in that of `CCC[C@@H]([C@@H](CC1CCCCC1)C(=O)N[C@H](C(=O)Nc1nccs1)[C@@H](C)OCc1ccccc1)N(O)C=O`, 51%.
Still for that read-out and setting: with `CCN(CC)CCN(Cc1ccc(-c2ccc(C(F)(F)F)cc2)cc1)C(=O)Cn1cc(CCCc2cccc(F)c2F)c(=O)c2ccccc21.O=C(O)C(O)C(O)C(=O)O` the figure was 13%.
On the same count and under the same terms, with `Cc1cccc2c3c([nH]c12)C1(CCN(CCc2ccccc2)CC1)NC(C(=O)NCc1ccccc1)C3` (stereo not given) the figure was 10%; with `COc1ccccc1-c1cccc(CNC2CCN(CC3Cn4c(=O)ccc5ccc(F)c3c54)CC2)c1.O=C(O)C(F)(F)F` (stereo not given), 30%; with `CN1CCN(c2ccnc3ccc(NC(=O)Nc4ccc5c(c4)CCCC5=O)cc23)CC1`, 8%.
On to `CC(C)NCc1ccc(-c2cccc(NC(=O)c3ccc(Cl)cc3)c2)cc1.O=C(O)C(F)(F)F`, for which the Inhibition was 20%.
Still for that read-out and setting: in the case of `COc1cccc(CNC[C@@H](O)[C@H](Cc2ccccc2)NC(=O)c2cc(N3CCCC3=O)c3[nH]cc(C(C)C)c3c2)c1` it was 5%; in that of `CC1CCCC(NC(=O)CCOc2ccccc2)C1` (stereo not given), 0%.
Still for that read-out and setting: with `COCCN(CCOC)c1ncc(-c2ccsc2)c(-c2nc(C)c(C)s2)n1` the figure was 1%; with `NCc1ccc(-c2cccc(CNC3CCN(Cc4ccccc4)CC3)c2)cc1.O=C(O)C(F)(F)F`, 24%.
Same read-out and setting: in the case of `Cn1cnc(CCNC(=O)c2cccc(-c3csc(-c4nc5ccccc5[nH]4)c3)c2)c1` it was 33%; in that of `CN(c1ccccc1)S(=O)(=O)c1cccc(NC(=O)c2ccc(-n3ccnc3)c([N+](=O)[O-])c2)c1`, 19%; in that of `CC(C)N(C(=O)CSc1nc2cc(Cl)ccc2c(=O)n1Cc1ccccc1)C(C)C`, 0%.
Consider `Oc1cccc(-c2nc3cc(C4=NC5CCCCC5N4)ccc3[nH]2)c1` (stereo not given), for which the Inhibition came to 3%.
The same measure, in the same setting: in the case of `COc1ccc(NC(=O)[C@H](CC(C)C)Nc2cc(C)nc(NCC3CCCCC3)n2)cc1.O=C(O)C(F)(F)F` it was 7%; in that of `COc1ccc(CCNCc2cc3c(C(C)(C)C)nn(-c4ccc(Cl)cc4)c3[nH]c2=O)cc1OC`, 13%.
Still for that read-out and setting: with `O=C(Nc1cccc(-c2nc3ccccc3[nH]2)c1)c1ccc(-c2cccc([N+](=O)[O-])c2)o1` the figure was 22%; with `O=C(NC1CCN(Cc2ccccc2)CC1)c1cc(-c2cccnc2)nc2ccc(Cl)cc12`, 0%.
Still for that read-out and setting: in the case of `CC[C@H]1CN2CCc3c([nH]c4ccccc34)[C@@H]2C[C@@H]1CC1c2cc(OC)c(OC)cc2CCN1C.Cl` (stereo not given in full) it was 31%; in that of `COc1cc2ccccc2c(CON2C(=N)N=C(N)NC2(C)C)c1OC.Cl`, 2%.
`O=S(=O)(c1cccc(Cl)c1F)N(CCC(O)(C(F)(F)F)C(F)(F)F)Cc1cccc(O)c1` had an Inhibition of 0%.
On the same count and under the same terms, in the case of `CC(C)CCNC(=O)C1Cc2c([nH]c3cc(Br)ccc23)C2(CCN(CCc3ccccc3)CC2)N1` (stereo not given) it was 14%.
Same read-out and setting: in the case of `COc1ccc(C)c(Nc2ccnc(Nc3ccc(-c4cnc[nH]4)cc3)n2)c1.Cl` it was 40%.
